Measurements published in PubChem BioAssay (Tox21).
Results filed as inconclusive are left out. The source made the active and inactive calls. Unless noted, calls follow the shape of the dose curve; as a rule, active = well fitted curve in the direction sought with a large enough effect in the repeat runs; inconclusive = weak or mixed curves; inactive = no such curve, though single readings can be large; an effect the other way counts as inactive or inconclusive.

Columns and labels:
[1] = qHTS assay to identify small molecule antagonists of the thyroid receptor (TR) signaling pathway - cell viability counter screen (AID 743064); also: nearly all actives have a fitted effect of over 50% in size
Outline: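 GH3.TRE-Luc rat pituitary cells carrying a TRE-luciferase reporter were treated with compound plus 1 nM T3 (final) for 23.5 h at 37 °C. Viability was then read in the same wells by CellTiter-Fluor fluorescence after a further 30 min.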

[2] = tested on: thyroid hormone receptor (rat, GH3 cells); experiment: qHTS assay to identify small molecule agonists of the thyroid receptor (TR) signaling pathway (AID 743066; calls by dose curve)
[3] = qHTS assay to identify small molecule antagonists of the estrogen receptor alpha (ER-alpha) signaling pathway - cell viability counter screen (AID 743074; calls by dose curve;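 also: HEK293 cells carrying ER-alpha-UAS-bla reporter stimulated with 17beta-estradiol; nearly all actives have a fitted effect of over 45% in size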)
[4] = qHTS assay to identify small molecule antagonists of the estrogen receptor alpha (ER-alpha) signaling pathway using the BG1 cell line - cell viability counter screen (AID 743081);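 also: compound given together with 17beta-estradiol as the ER stimulus; series mostly up to about 70 µM; nearly all actives have a fitted effect of over 45% in size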
Aromatase (Homo sapiens) = Aromatase (Homo sapiens) (UniProt P11511); experiment: qHTS assay to identify aromatase inhibitors (AID 743083); also: series mostly up to about 70 µM; nearly all actives have a fitted effect of over 55% in size
Chain of Aromatase (Homo sapiens) (P11511 whole entry, looked up): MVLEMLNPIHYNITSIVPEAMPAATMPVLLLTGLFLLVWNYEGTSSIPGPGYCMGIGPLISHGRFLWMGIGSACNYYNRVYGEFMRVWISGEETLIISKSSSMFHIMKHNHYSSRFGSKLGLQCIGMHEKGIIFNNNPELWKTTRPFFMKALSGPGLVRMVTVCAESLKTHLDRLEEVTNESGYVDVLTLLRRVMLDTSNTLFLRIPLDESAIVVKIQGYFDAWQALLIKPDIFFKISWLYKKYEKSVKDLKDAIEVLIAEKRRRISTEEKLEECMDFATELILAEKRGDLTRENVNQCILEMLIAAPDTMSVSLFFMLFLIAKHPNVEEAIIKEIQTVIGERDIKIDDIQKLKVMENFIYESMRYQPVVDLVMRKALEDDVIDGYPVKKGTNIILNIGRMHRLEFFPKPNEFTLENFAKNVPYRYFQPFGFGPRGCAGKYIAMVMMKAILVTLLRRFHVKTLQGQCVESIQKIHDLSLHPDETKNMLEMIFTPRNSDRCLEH

[5] = qHTS assay to identify aromatase inhibitors - cell viability counter screen (AID 743084);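 also: cells stimulated with testosterone during compound exposure; nearly all actives have a fitted effect of over 55% in size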
[6] = biological target: Aryl hydrocarbon receptor (Homo sapiens) (UniProt P35869); experiment: qHTS assay to identify small molecule that activate the aryl hydrocarbon receptor (AhR) signaling pathway (AID 743085);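 also: HG2L7.5c1 human HepG2 liver cells with stably integrated DRE-driven firefly reporter; series mostly up to about 70 µM; nearly all actives have a fitted effect of over 15% in size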
Chain of Aryl hydrocarbon receptor (Homo sapiens) (P35869 whole entry, looked up): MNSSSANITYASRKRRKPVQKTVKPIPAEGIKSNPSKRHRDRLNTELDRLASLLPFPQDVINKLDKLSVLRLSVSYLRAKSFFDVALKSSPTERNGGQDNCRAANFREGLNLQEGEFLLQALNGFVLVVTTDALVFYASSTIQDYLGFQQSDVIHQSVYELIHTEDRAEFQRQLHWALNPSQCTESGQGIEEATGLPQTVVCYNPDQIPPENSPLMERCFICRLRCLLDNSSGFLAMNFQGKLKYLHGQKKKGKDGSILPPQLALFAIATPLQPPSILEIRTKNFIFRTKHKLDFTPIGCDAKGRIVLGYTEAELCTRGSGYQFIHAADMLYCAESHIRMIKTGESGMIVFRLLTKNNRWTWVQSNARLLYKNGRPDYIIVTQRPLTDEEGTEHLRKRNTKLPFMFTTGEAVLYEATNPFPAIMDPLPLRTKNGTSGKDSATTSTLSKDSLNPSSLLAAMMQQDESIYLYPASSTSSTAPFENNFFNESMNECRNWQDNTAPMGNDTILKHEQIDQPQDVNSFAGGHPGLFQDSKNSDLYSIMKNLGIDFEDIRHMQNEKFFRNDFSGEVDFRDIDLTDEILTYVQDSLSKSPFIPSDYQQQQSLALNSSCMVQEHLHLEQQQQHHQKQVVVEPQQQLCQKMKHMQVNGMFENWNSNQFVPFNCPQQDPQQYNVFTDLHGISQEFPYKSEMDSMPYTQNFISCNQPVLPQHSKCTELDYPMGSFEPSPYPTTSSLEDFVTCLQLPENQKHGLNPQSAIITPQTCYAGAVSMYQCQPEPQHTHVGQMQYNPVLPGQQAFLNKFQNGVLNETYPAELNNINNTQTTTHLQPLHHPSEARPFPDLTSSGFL
Outline: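 HepG2 cells (HG2L7.5c1) stably carrying a firefly luciferase reporter driven by 20 dioxin responsive elements were exposed to compound for 24 h at 37C after a 5 h settling period; luminescence rise (ONE-Glo) indicated activation.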

[7] = qHTS assay to identify small molecule that activate the aryl hydrocarbon receptor (AhR) signaling pathway - cell viability counter screen (AID 743086);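 also: HepG2 liver cells carrying the AhR DRE luciferase reporter; series mostly up to about 70 µM; nearly all actives have a fitted effect of over 45% in size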
Outline: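 Cytotoxicity counter screen: CellTiter-Fluor signal (30 min, 37 C) in 4000 HepG2 cells/well carrying the DRE-luciferase reporter, following 24 h compound exposure at 37 C.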

[8] = biological target: Peroxisome proliferator-activated receptor gamma (Homo sapiens) (UniProt P37231); experiment: qHTS assay to identify small molecule agonists of the peroxisome proliferator-activated receptor gamma (PPARg) signaling pathway (AID 743094; active = well fitted activation curve with a large enough effect in the signal ratio in the repeat runs, not every such curve was filed as active; the % refers to the signal ratio)
Chain of Peroxisome proliferator-activated receptor gamma (Homo sapiens) (P37231 whole entry, looked up): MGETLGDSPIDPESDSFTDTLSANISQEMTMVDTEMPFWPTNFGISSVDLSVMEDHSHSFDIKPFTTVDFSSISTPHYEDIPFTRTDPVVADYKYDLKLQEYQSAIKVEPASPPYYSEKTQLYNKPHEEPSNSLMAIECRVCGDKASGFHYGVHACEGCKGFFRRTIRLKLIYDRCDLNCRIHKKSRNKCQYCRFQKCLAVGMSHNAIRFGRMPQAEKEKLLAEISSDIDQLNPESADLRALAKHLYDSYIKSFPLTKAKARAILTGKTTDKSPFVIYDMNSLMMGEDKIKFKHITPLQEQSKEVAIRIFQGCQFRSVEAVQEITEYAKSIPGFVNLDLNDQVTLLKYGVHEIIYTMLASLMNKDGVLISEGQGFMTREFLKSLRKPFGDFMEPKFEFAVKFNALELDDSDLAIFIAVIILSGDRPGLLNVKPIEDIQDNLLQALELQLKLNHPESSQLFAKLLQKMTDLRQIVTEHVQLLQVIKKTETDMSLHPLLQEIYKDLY
Outline: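 HEK293H PPARg-bla cells, 5 h settle at 37C/5% CO2; compound (DMSO) 17 h, 37C; B/G FRET substrate 1 h RT; fluorescence intensity read-out. qHTS format.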

[9] = biological target: Peroxisome proliferator-activated receptor gamma (Homo sapiens) (UniProt P37231); experiment: qHTS assay to identify small molecule antagonists of the peroxisome proliferator-activated receptor gamma (PPARg) signaling pathway (AID 743191; calls by dose curve; also: series mostly up to about 63 µM; nearly all actives have a fitted effect of over 30% in size)
Outline: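 Beta-lactamase reporter under UAS control in HEK293H PPARg-bla cells; compound treatment 17 h at 37C. Read-out: fluorescence intensity after 1 h room-temperature incubation with LiveBLAzer B/G FRET substrate.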

[10] = qHTS assay to identify small molecule antagonists of the peroxisome proliferator-activated receptor gamma (PPARg) signaling pathway - cell viability counter screen (AID 743194); also: nearly all actives have a fitted effect of over 55% in size
Outline: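 Viability was measured as CellTiter-Glo luminescence in GeneBLAzer PPARg UAS-bla HEK293H cells. These cells had been exposed 17 h at 37 C to compounds together with rosiglitazone at 50 nM final, with the beta-lactamase readout taken in the same wells.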

[11] = qHTS assay for small molecule agonists of the antioxidant response element (ARE) signaling pathway (AID 743202; active = well fitted activation curve with a large enough effect in the signal ratio in the repeat runs, not every such curve was filed as active; the % refers to the signal ratio)
Outline: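 After 16 hours of compound treatment at 37 C, HepG2 cells with a stably integrated ARE-driven beta-lactamase reporter were loaded 2 hours at room temperature with LiveBLAzer B/G FRET substrate and fluorescence intensity measured.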

[12] = qHTS assay for small molecule agonists of the antioxidant response element (ARE) signaling pathway - cell viability counter screen (AID 743203; calls by dose curve; also: nearly all actives have a fitted effect of over 55% in size)
Outline: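 Luminescence read-out (CellTiter-Glo, 30 min at room temperature) measured cell viability in the same wells as the ARE beta-lactamase reporter. HepG2 ARE-bla cells were treated with compounds for 16 hrs at 37C/5% CO2.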

[13] = qHTS assay for small molecule activators of the heat shock response signaling pathway - cell viability counter screen (AID 743209); also: nearly all actives have a fitted effect of over 50% in size
Outline: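 HSE-bla HeLa; 1500 cells/well; overnight 37 C, 5% CO2; compound 5 h 37 C; LiveBLAzer B/G substrate 2.5 h RT; CellTiter-Glo 30 min RT; luminescence.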

[14] = qHTS assay for small molecule activators of the heat shock response signaling pathway (AID 743210; active = well fitted activation curve with a large enough effect in the signal ratio in the repeat runs, with a control signal flat, not every such curve was filed as active; the % refers to the signal ratio; also: series mostly up to about 63 µM)
Outline: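 Compound exposure lasted 5 h at 37 C in HeLa cells carrying a heat-shock-element-driven beta-lactamase reporter. Read-out: fluorescence intensity after 2.5 h room-temperature loading with LiveBLAzer B/G FRET substrate.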

[15] = biological target: Estrogen receptor (Homo sapiens) (UniProt P03372); experiment: qHTS assay to identify small molecule agonists of the estrogen receptor alpha (ER-alpha) signaling pathway (AID 743075; calls by dose curve;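 also: HEK293 GripTite cells with ER-alpha and UAS-driven beta-lactamase reporter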)
Chain of Estrogen receptor (Homo sapiens) (P03372 whole entry, looked up): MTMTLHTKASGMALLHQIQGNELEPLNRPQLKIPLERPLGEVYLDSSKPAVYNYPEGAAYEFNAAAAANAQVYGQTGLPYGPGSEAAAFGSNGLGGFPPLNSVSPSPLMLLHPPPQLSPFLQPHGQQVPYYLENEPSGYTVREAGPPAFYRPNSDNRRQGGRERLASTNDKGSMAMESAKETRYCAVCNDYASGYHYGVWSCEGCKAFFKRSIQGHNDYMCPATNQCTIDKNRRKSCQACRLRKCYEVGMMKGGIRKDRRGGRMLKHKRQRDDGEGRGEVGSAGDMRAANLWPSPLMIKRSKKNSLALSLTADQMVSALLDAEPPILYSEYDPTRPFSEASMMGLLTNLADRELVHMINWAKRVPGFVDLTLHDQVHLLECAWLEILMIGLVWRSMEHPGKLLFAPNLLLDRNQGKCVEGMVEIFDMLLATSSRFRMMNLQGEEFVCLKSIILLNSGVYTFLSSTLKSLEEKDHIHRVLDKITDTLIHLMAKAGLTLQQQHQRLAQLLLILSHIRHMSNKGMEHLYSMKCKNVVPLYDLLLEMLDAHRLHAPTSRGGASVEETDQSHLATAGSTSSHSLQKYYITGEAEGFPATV

[16] = biological target: Estrogen receptor (Homo sapiens) (UniProt P03372); experiment: qHTS assay to identify small molecule agonists of the estrogen receptor alpha (ER-alpha) signaling pathway using the BG1 cell line (AID 743079); also: nearly all actives have a fitted effect of over 20% in size
[17] = qHTS assay to identify small molecule antagonists of the estrogen receptor alpha (ER-alpha) signaling pathway using the BG1 cell line (AID 743080; calls by dose curve;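 also: BG1 cells stimulated with 17beta-estradiol alongside compound; series mostly up to about 70 µM; nearly all actives have a fitted effect of over 25% in size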)
Outline: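 Seeding, 24 h rest, compound transfer from DMSO, 17beta-estradiol addition, 21.5 h incubation, CellTiter-Fluor (30 min, 37 C), then ONE-Glo (30 min, room temperature): this sequence was run on BG1-Luc-4E2 reporter cells.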

[18] = qHTS assay to identify small molecule antagonists of the thyroid receptor (TR) signaling pathway (AID 743065)
Outline: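 Antagonism measured as loss of luciferase signal in GH3 cells stably carrying a TRE-luciferase reporter, co-treated with compound and T3 (1 nM final) for 23.5 h at 37 C. Viability was read in the same well by CellTiter-Fluor.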

Measured: Potency

COCCOC(=O)c1ccccc1C(=O)OCCOC
inactive: [1] | [2] | [3] | [4] | Aromatase (Homo sapiens) | [5] | [6] | [7] | [8] | [9] | [10] | [11] | [12] | [13] | [14]

C=C(C)CNCC
inactive: [1] | [2] | [3] | [4] | Aromatase (Homo sapiens) | [5] | [6] | [7] | [8] | [10] | [11] | [13] | [14]

CC(=O)OCc1ccco1
inactive: [1] | [2] | [3] | [15] | [16] | [17] | [4] | Aromatase (Homo sapiens) | [5] | [6] | [7] | [8] | [10] | [11] | [13] | [14]

CN(C)c1ccc(Cc2ccc(N(C)C)cc2)cc1
inactive: [1] | [2] | [3] | [4] | Aromatase (Homo sapiens) | [5] | [7] | [8] | [9] | [10] | [11] | [12] | [13] | [14]

CCOC(=O)c1ccc(N)cc1
inactive: [1] | [2] | [3] | [4] | Aromatase (Homo sapiens) | [5] | [7] | [8] | [10] | [13] | [14]

COc1ccc(C)cc1N
inactive: [18] | [2] | [3] | [15] | [16] | [17] | [4] | Aromatase (Homo sapiens) | [5] | [7] | [8] | [10] | [11] | [12] | [13] | [14]

CC(C)CC(=O)CC(C)CC(C)C (stereo not given)
inactive: [1] | [2] | [3] | [4] | Aromatase (Homo sapiens) | [5] | [7] | [8] | [9] | [10] | [11] | [12] | [13] | [14]

COc1ccc(OC)cc1
inactive: [1] | [15] | [16] | [17] | [4] | Aromatase (Homo sapiens) | [5] | [6] | [7] | [8] | [9] | [10] | [11] | [12] | [13] | [14]

O=C(O)/C=C/C(=O)O
inactive: [10] | [11] | [13] | [14]

CC(C)OP(=O)(CP(=O)(OC(C)C)OC(C)C)OC(C)C
inactive: [2] | [3] | [15] | [16] | [17] | [4] | Aromatase (Homo sapiens) | [5] | [6] | [7] | [8] | [9] | [10] | [11] | [12] | [13] | [14]

CCO[Si](CCC#N)(OCC)OCC
inactive: [1] | [2] | [3] | [15] | [16] | [17] | [4] | Aromatase (Homo sapiens) | [5] | [7] | [8] | [9] | [10] | [11] | [12] | [13] | [14]

COc1ccc([N+](=O)[O-])cc1N
inactive: [1] | [2] | [3] | [15] | [16] | [17] | [4] | Aromatase (Homo sapiens) | [5] | [7] | [8] | [9] | [10] | [11] | [12] | [13] | [14]
